FadD28 FP inh: inhibitors of FadD28 bisubstrate probe binding, primary screen, biochemical, fluorescence polarization, single point | 360,000 tested, 0.22% active | inhibition, % at 12.5 µM; in the data active = inhibition above about 8.5%, passing the limit was not always enough; inconclusive = no clear call, values can overlap the other calls
TcdB inh: TcdB glycohydrolase inhibitors, primary screen, biochemical, single point, plate reader; Toxin B (Clostridioides difficile), P18177; TcdB glycohydrolase enzymatic assay; inhibition, % at 9.99 µM; 350,000 tested, 0.24% active; in the data active = inhibition above about 10%
BioA inh: M. tuberculosis BioA enzyme inhibitors, primary screen, biochemical, plate reader, single point, HTS | 7,8-diaminopelargonic acid synthase BioA (Mycobacterium tuberculosis) | purified M. tuberculosis BioA enzyme | inhibition, % at 9.99 µM | 360,000 tested, 0.096% active | AID 602481, 2012; in the data active = inhibition above about 40%; inconclusive = no clear call, values can overlap the other calls
PfHsp40 rescue: rescue of yeast from PfHsp40 toxicity, primary screen, S. cerevisiae, ATP luminescence | 340,000 tested, 0.68% active | S. cerevisiae expressing PfHsp40, growth rescue | growth rescue, % at 12.5 µM; in the data active = growth rescue above about 28%, passing the limit was not always enough; inconclusive = no clear call, values can overlap the other calls;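 also: yeast W303a lacking pdr1 and pdr3 grown in galactose medium; growth measured after three days at 30 °C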
PrP 5UTR inh: inhibition of PrP 5' UTR reporter expression | cell-based PrP 5' UTR mRNA reporter, plate reader | inhibition, % (no concentration beside the values) | 340,000 tested, 0.35% active | AID 488862, 2010; in the data active = inhibition above about 52%; also: 0 = median of the neutral control wells
Numbers without * were called inactive. Rows were chosen to be rich in hits. Some 1.1% of all compounds tested hit in one or more screens of this group.

Results for CCCc1ccc2oc(C(=O)NCCc3cnn(C)c3)c(C)c2c1 ?
FadD28 FP inh: -1; TcdB inh: 1; BioA inh: 1; PfHsp40 rescue: 3; PrP 5UTR inh: -69

Results for O=C1NC(=S)SC1=Cc1ccc(N(CCCl)CCCl)cc1 ?
FadD28 FP inh: 14*; TcdB inh: 1; BioA inh: -17; PfHsp40 rescue: -1; PrP 5UTR inh: -14

Results for CCCn1c(=S)[nH]c2cc(OC)c(OC)cc2c1=O ?
FadD28 FP inh: -1; TcdB inh: 2; BioA inh: -2; PfHsp40 rescue: 1; PrP 5UTR inh: 5

What do the screens show for `COc1ccc(C2(C)NC(=O)N(CC(=O)Nc3ccc4[nH]c(=O)[nH]c4c3)C2=O)cc1` (centres undefined)?
FadD28 FP inh: 1; TcdB inh: 0; BioA inh: 0; PfHsp40 rescue: 1; PrP 5UTR inh: -5

How did C=CCc1ccc(O)c(-c2ccc(O)c(CC=C)c2)c1 do in these assays?
FadD28 FP inh: -2; TcdB inh: 11*; BioA inh: 7; PfHsp40 rescue: 233*; PrP 5UTR inh: -22

How did Cc1ccc(S(=O)(=O)Nc2ccc3c(c2)C(=O)N([C@H](C)CO)C[C@@H](C)[C@@H](CN(C)C(=O)c2ccncc2)OCCCC[C@@H](C)O3)cc1 do in these assays?
BioA inh: -1

What do the screens show for `CC1CCN(c2ccc3c(c2)S(=O)(=O)c2ccccc2C3=O)CC1`?
FadD28 FP inh: -1; TcdB inh: 1; BioA inh: -4; PfHsp40 rescue: 199*; PrP 5UTR inh: -54

How did O=C(NCCO)N1c2ccccc2Sc2ccccc21 do in these assays?
FadD28 FP inh: -2; TcdB inh: 1; BioA inh: 5; PfHsp40 rescue: 1; PrP 5UTR inh: 11

What do the screens show for `COc1cc(C=C2CN(C)C(=O)C2=O)ccc1O`?
FadD28 FP inh: -1; TcdB inh: 21*; BioA inh: 12

What do the screens show for `O/N=C(\c1ccc(Cl)cc1)c1cc2ccccc2o1`?
FadD28 FP inh: -6; TcdB inh: 2; BioA inh: -3; PfHsp40 rescue: 641*; PrP 5UTR inh: -35

What do the screens show for `CCCNC(=O)[C@@H]1[C@@H](CO)[C@@H]2Cn3c(ccc(-c4ccc(F)cc4)c3=O)[C@@H]2N1C`?
TcdB inh: 0; BioA inh: 0

What do the screens show for `O=C(Nc1ccc(N2CCOCC2)cc1N1CCOCC1)c1ccc(Cl)cc1`?
FadD28 FP inh: -3; TcdB inh: -1; BioA inh: 0; PfHsp40 rescue: -1; PrP 5UTR inh: -12

How did CCOc1cc(/C=C2\CN(C)C/C(=C\c3ccc(O)c(OCC)c3)C2=O)ccc1O do in these assays?
FadD28 FP inh: -1; TcdB inh: -6; BioA inh: 5; PfHsp40 rescue: -2; PrP 5UTR inh: -3

How did O=[N+]([O-])c1cc(Br)cc(/C=N/n2cnnc2)c1O do in these assays?
FadD28 FP inh: -2; TcdB inh: 0; PfHsp40 rescue: 204*; PrP 5UTR inh: -11

How did O=C(O)c1[nH]c2ccccc2c1C(c1cc(Cl)cc([N+](=O)[O-])c1O)c1c(C(=O)O)[nH]c2ccccc12 do in these assays?
FadD28 FP inh: 56*; TcdB inh: 0; BioA inh: 1; PfHsp40 rescue: inconclusive; PrP 5UTR inh: -66

How did C[C@H](CO)N1C[C@H](C)[C@H](CN(C)Cc2ccc3c(c2)OCO3)OCCCC[C@H](C)Oc2ccc(NC(=O)CCCN(C)C)cc2C1=O do in these assays?
TcdB inh: 0; BioA inh: -1

What do the screens show for `Cc1nnc(NC(=O)c2ccc(N3CCCC3=O)cc2)s1`?
FadD28 FP inh: 0; TcdB inh: 1; PfHsp40 rescue: 0; PrP 5UTR inh: -51

How did COc1ccc(NC(=O)N(C)C[C@@H]2OCCCC[C@H](C)Oc3ccc(NC(=O)Nc4cccc5ccccc45)cc3C(=O)N([C@@H](C)CO)C[C@H]2C)cc1 do in these assays?
BioA inh: -4

Results for O=C(C1COc2ccccc2O1)N1CCN(c2ccccc2F)CC1 (centres undefined) ?
FadD28 FP inh: 0; BioA inh: -1; PfHsp40 rescue: 0; PrP 5UTR inh: -24

How did CCN(CC)S(=O)(=O)c1cccc(C(=O)Nc2ccc(Cl)cn2)c1 do in these assays?
FadD28 FP inh: -2; BioA inh: 0; PfHsp40 rescue: 56*; PrP 5UTR inh: -20

How did CCOC(=O)c1cc([N+](=O)[O-])sc1N do in these assays?
FadD28 FP inh: -2; TcdB inh: 29*; BioA inh: -1; PfHsp40 rescue: 1; PrP 5UTR inh: -20

How did Cc1ccc(-c2ccc3c(c2)O[C@H](CN(C)Cc2ccc(C(=O)O)cc2)[C@H](C)CN([C@@H](C)CO)S3(=O)=O)cc1 do in these assays?
TcdB inh: -3; BioA inh: 4

Results for O=C(CS(=O)c1ccccc1[N+](=O)[O-])Oc1ccc(Br)cc1 (centres undefined) ?
FadD28 FP inh: 1; TcdB inh: 0; PfHsp40 rescue: 68*; PrP 5UTR inh: -13

What do the screens show for `CC(C)(C)c1ccc(C(=O)Nc2ccc(Cl)cc2)cc1`?
FadD28 FP inh: -3; TcdB inh: 0; PfHsp40 rescue: 0; PrP 5UTR inh: -147

How did O=P(NCc1ccccc1)(OCc1ccccc1)OCc1ccccc1 do in these assays?
FadD28 FP inh: -3; TcdB inh: 2; PfHsp40 rescue: 0; PrP 5UTR inh: -21

What do the screens show for `O=c1oc(-c2ccc(Br)cc2)nc2ccccc12`?
FadD28 FP inh: -4; TcdB inh: 12*; BioA inh: 0; PfHsp40 rescue: -1; PrP 5UTR inh: -28

Results for N=C1CCC(=N)c2c1c(O)c1ccccc1c2O ?
FadD28 FP inh: 14*; PfHsp40 rescue: 9; PrP 5UTR inh: -21

What do the screens show for `CCC(=O)Nc1ccc2c(c1)OC[C@H](C)N(C(=O)NC(C)C)C[C@H](C)[C@H](OC)CN(C)C2=O`?
TcdB inh: 13*; BioA inh: -1

Results for CCCCN1CCc2c(c3ccccc3n2Cc2ccccc2)C1 ?
FadD28 FP inh: 0; TcdB inh: 1; BioA inh: 1; PfHsp40 rescue: 0; PrP 5UTR inh: 6

What do the screens show for `O=C(CN1CCN(c2ccccn2)CC1)Nc1ccccc1`?
FadD28 FP inh: -2; BioA inh: 0; PfHsp40 rescue: 26*; PrP 5UTR inh: 6

How did CC(=O)NC(c1cccs1)c1cc([N+](=O)[O-])c2cccnc2c1O (centres undefined) do in these assays?
FadD28 FP inh: 0; TcdB inh: 1; PfHsp40 rescue: 243*; PrP 5UTR inh: -23

How did S=C(Nc1ccccc1Cl)N(Cc1cccnc1)Cc1ccco1 do in these assays?
FadD28 FP inh: 0; TcdB inh: -1; PfHsp40 rescue: 0; PrP 5UTR inh: -4

What do the screens show for `Cc1cccc(OCC(=O)N/N=C\c2cn(C)c3ccccc23)c1`?
FadD28 FP inh: 41*; TcdB inh: 0; BioA inh: 0; PfHsp40 rescue: -1; PrP 5UTR inh: -43

How did C[C@H](CO)N1C[C@H](C)[C@@H](CN(C)C(=O)Nc2cccc3ccccc23)OCCCC[C@H](C)Oc2ccc(NC(=O)Nc3ccc(F)cc3)cc2C1=O do in these assays?
TcdB inh: 0; BioA inh: 2

Results for COc1ccc(NC(=O)N2C[C@H](O)COC[C@@H]3O[C@H](CC(=O)NC4Cc5ccccc5C4)CC[C@H]32)cc1 ?
TcdB inh: -3; BioA inh: 2

Screening data from PubChem.
